Experiment [1] can be described thus: qHTS assay to identify small molecule antagonists of the retinoid acid receptor (RAR) signaling pathway - cell viability counter screen (AID 1159551). Note: nearly all actives have a fitted effect of over 35% in size. Note: potency is the fitted concentration of half-maximal effect. As to conditions: C3RL4 cells viability, ATP luminescence (CellTiter-Glo), 6 h; series mostly up to 92.4 µM. In short, it runs like this: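 C3RL4 cells were seeded overnight at 37 C, then treated with compounds plus 1 uM (final) retinol for 6 h at 37 C. Viability was read as ATP by CellTiter-Glo luminescence after 30 min at room temperature.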

A short description of experiment [2]: qHTS assay to identify small molecule antagonists of the estrogen related receptor (ERR) signaling pathway from Tox21 library - cell viability counter screen (AID 1224834). Note: nearly all actives have a fitted effect of over 30% in size. Note: potency is the fitted concentration of half-maximal effect. Conditions: ERR reporter cells viability, CellTiter-Fluor, 17.5 h; series mostly up to 92.4 µM. In short, it runs like this: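 ERR reporter cells were plated 6 h before compound addition, then exposed to test compounds in DMSO for 17.5 h at 37 C. Viability was read as CellTiter-Fluor fluorescence after a 30-minute incubation at 37 C.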
Background: Quantitative high-throughput screening tests each substance at several concentrations.

Experiment [3] can be described thus: qHTS assay to identify small molecule antagonists of the retinoic acid receptor (RAR) signaling pathway (AID 1159552; note: nearly all actives have a fitted effect of over 50% in size). As to conditions: C3RL4 RARE luciferase reporter, retinol-stimulated, 6 h; series mostly up to 92.4 µM. In short, it runs like this:
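Using a RARE-driven luciferase construct in C3RL4 cells, retinol at 1 uM final provided the agonist stimulus while compounds were co-applied. After 6 hours at 37 C, luminescence was recorded to flag inhibitors of retinol signaling.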

A short description of experiment [4]: qHTS assay to identify small molecule agonists of the retinoic acid receptor (RAR) signaling pathway (AID 1159553). Note: potency is the fitted concentration of half-maximal effect. As to conditions: C3RL4 RARE luciferase reporter, agonist, 6 h; series mostly up to 73.3 µM. In short, it runs like this: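 C3RL4 cells carrying a RARE luciferase reporter were plated overnight at 37 C, then exposed to compounds in DMSO for 6 hr at 37 C and 5% CO2. Luminescence was read 30 min after luciferase reagent addition at room temperature.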

The nature of experiment [5]: qHTS assay to identify small molecule antagonists of the estrogen related receptor (ERR) signaling pathway (AID 1224819;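 note: luminescence from an ERR-driven luciferase reporter measured with One-Glo reagent; nearly all actives have a fitted effect of over 50% in size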). Conditions: ERR reporter cell line, luciferase inhibition; series mostly up to 46.1 µM. In short, it runs like this: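 ERR reporter cells were plated at 2,000 cells/well and left 6 h at 37 C/5% CO2 before pin-tool transfer of compounds in DMSO. After 18 h at 37 C, One-Glo was added and luminescence was read 30 min later at room temperature.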

A short description of experiment [6]: qHTS assay to identify small molecule agonists of the estrogen related receptor (ERR) signaling pathway (AID 1224820). As to conditions: ERR reporter cell line, luciferase agonist mode; series mostly up to 46.1 µM. The gist of the method: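 Quantitative HTS of the LOPAC library used NTP ERR reporter cells treated 18 h at 37 C. Signal is luminescence after One-Glo addition and a 30 min room-temperature incubation.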

The nature of experiment [7]: qHTS assay to identify small molecule antagonists of the estrogen related receptor signaling pathway with the pleiotropic PPARgamma coactivator (PGC) cell viability counter screen (AID 1224822; note: potency is the fitted concentration of half-maximal effect). Conditions: ERR/PGC reporter cell line viability counter screen; series mostly up to 92.2 µM. The gist of the method:
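PGC/ERR cells were seeded at 2,000 cells/well, rested 6 h at 37 C/5% CO2, then given compounds in DMSO by pin tool and incubated 17.5 h at 37 C. Viability came from CellTiter-Fluor fluorescence after 30 min.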

Experiment [8] can be described thus: qHTS assay to identify small molecule agonists of the estrogen related receptor signaling pathway with the pleiotropic PPARgamma coactivator (PGC) (AID 1224823). As to conditions: ERR/PGC reporter cell line, luciferase agonist mode; series mostly up to 92.2 µM. In short, it runs like this:
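Cell-based luciferase assay in the NTP-supplied PGC/ERR line, 2,000 cells/well; 18 h compound exposure at 37 C, luminescence after One-Glo.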

The record followed here is PubChem BioAssay (Tox21).

Records with an inconclusive call do not appear. Where a structure was tested more than once in an assay, its records may differ in their call. Active and inactive are the calls of the source. Calls come from the whole dose curve; as a rule, active = well fitted curve in the direction sought with a large enough effect in the repeat runs; inconclusive = weak or mixed curves; inactive = no such curve, though single readings can be large; an effect the other way counts as inactive or inconclusive.

For `CCOc1nc(F)cc2nc(S(=O)(=O)Nc3c(Cl)cccc3Cl)nn12`, the Potency result in experiment [1] and in experiment [2] was “inactive” each time.
Consider `COP(=S)(OC)Oc1ccc([N+](=O)[O-])cc1Cl`, for which the Potency result in experiment [1] and in experiment [3] was “inactive” throughout.
In the case of `O=C1CN=C(c2ccccc2)c2cc(Cl)ccc2N1CC1CC1`, the Potency result in experiment [1], in experiment [3] and in experiment [4] was “inactive” in each case.
In the case of `CCCCC(O)(Cn1cncn1)c1ccc(Cl)cc1Cl` (centres undefined), in experiment [2], the Potency is 54.4 µM (active).
As to `O=C1C(Cl)C(CCl)CN1c1cccc(C(F)(F)F)c1` (centres undefined), the Potency entry in experiment [1] and in experiment [2] was “inactive” in each case.
For `COCCOCCO`, the Potency entry in experiment [1], in experiment [4], in experiment [7] and in experiment [2] was “inactive” in each case. The outcome in experiment [5], in experiment [6] and in experiment [8] was inactive.
`COP(=S)(Oc1cc(Cl)c(Br)cc1Cl)c1ccccc1` (centres undefined): the Potency result in experiment [1] and in experiment [4] was “inactive” in each case.
For the compound `CCOP(=S)(OCC)SCn1nnc2ccccc2c1=O`, the Potency result in experiment [1], in experiment [3] and in experiment [4] was “inactive” each time. The Potency in experiment [2] is 43.3 µM (active).
With `Cc1ccc(-c2c(Cl)nc(C#N)n2S(=O)(=O)N(C)C)cc1`, the Potency result in experiment [1] and in experiment [3] was “inactive” each time. Also, the Potency in experiment [4] was 68.5 µM (active); in experiment [2], 54.4 µM (active).
Take `CCCCCCCCOC(=O)c1ccc(C(=O)OCCCCCCCC)c(C(=O)OCCCCCCCC)c1`: the Potency result in experiment [1], in experiment [4] and in experiment [2] was “inactive” in each case.
Take `O=Cc1ccc2c(c1)OCO2`: the Potency result in experiment [1], in experiment [3] and in experiment [4] was “inactive” in each case.
Regarding `CCCC(Cn1cncn1)c1ccc(Cl)cc1Cl` (centres undefined), the Potency result in experiment [1] and in experiment [4] was “inactive” each time. Moreover, the Potency in experiment [2] was 54.5 µM (active).
As to `O=C(O)C1(c2ccc3c(c2)OC[C@H](Cc2ccc(-c4ccccc4)cc2)[C@H]3O)CCCC1`, the Potency entry in experiment [1], in experiment [3] and in experiment [4] was “inactive” throughout.
With `CCOP(=S)(OCC)Oc1nc(Cl)c(Cl)cc1Cl`, the Potency in experiment [1] is 61.3 µM (active) and inactive. Also, the Potency result in experiment [2] is “inactive”.
Turning to `CCCCc1c(C)nc(NCC)nc1OS(=O)(=O)N(C)C`, the Potency result in experiment [1], in experiment [3] and in experiment [4] was “inactive” throughout.
In the case of `O=C(Nc1ccccc1)Nc1cnns1`, the Potency entry in experiment [1], in experiment [3] and in experiment [4] was “inactive” throughout.
As to `O=[N+]([O-])C(Br)(CO)CO`, the Potency entry in experiment [2] was “inactive”.
`NC(=O)CI`: the Potency result in experiment [1], in experiment [4] and in experiment [2] was “inactive” each time. Also, the call in experiment [5], in experiment [6] and in experiment [8] was inactive. The Potency in experiment [7] is 12.3 µM (active).
In the case of `COC1=CC(=O)O[C@@H](CCc2ccccc2)C1`, the Potency result in experiment [1], in experiment [3], in experiment [4] and in experiment [2] was “inactive” in each case.
